# Measurements as given in PubChem BioAssay (NCI).
# About 83,000 compounds went through this panel and 20% of them were active in at least one assay; those are over-represented in the sample as a whole.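 Plates (96-well) were seeded with cells, treated with compound at one concentration, and incubated for 48 hours before percent growth was determined.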 Values without a mark were called inactive. Active and inactive are the calls of the source. The calls were made as follows: active = growth percent below 10; inactive = the rest.
# Test system: 786-0 renal
# Assay: NCI-60 one-dose screen, 48 h (100 = growth as untreated, 0 = no growth, -100 = all killed)
# Details: 10 µM unless noted
row,Compound,growth
1,CC1(C)c2[nH]c3ccccc3c2C[C@]2(C)[C@H]3CC=C4[C@@H]5C[C@@](C)(C(N)=O)CC[C@]5(C)CC[C@@]4(C)[C@]3(C)CC[C@@H]12,74.5%
2,CCCCCOc1ccc(C(=O)/C(Br)=C/C(=O)O)cc1,98.8%
3,CC(C)N1CCN(Cc2ccc3c(NNC(=O)c4ccccc4)nc4cc(F)ccc4n23)CC1,34.2%
4,N#Cc1cccc(NC(=O)c2oc3ccccc3c2-c2cnn(-c3ccccc3)c2)c1,85.7% [50 µM]
5,Cc1cccc(N2CCN(CC(O)COc3ccc(Cl)cc3)CC2)c1 (centres undefined),98%
6,CCOC(=O)c1c(C)nc2c(c1N)CC(=O)N2Cc1cc(F)cc(Cl)c1,88.2%
7,C[C@@H]1CCC[C@H]1CC(N)C(=O)O (some centres undefined),104%
8,O=CC1(C2(C=O)c3ccccc3-c3ccccc32)c2ccccc2-c2ccccc21,-84.4% (active)
9,O=C1Nc2ccc(I)cc2C1=O,109%
10,CN1CCN(c2ccc(NC(=O)c3nc4ccc5[nH]ncc5c4c4c3CCCC4)cc2C(F)(F)F)CC1,34.3%
11,CN(C)C1CCN(Cc2ccc(NC(=O)c3cncc(C#Cc4cnc(N)c5ncccc45)c3)cc2C(F)(F)F)CC1,-78.9% (active)
12,COc1ccc(C/C(C)=C(/c2ccc(OCCN3CCCCC3)cc2)c2ccc(OC(=O)NCc3ccccc3)cc2)cc1,-91.6% (active)
13,COc1ccccc1NC(=O)Cn1cc(CN2CCN(c3ccnc4cc(Cl)ccc34)CC2)nn1,99%
14,N=C(N)c1ccc(-c2ccc(-c3ccc(F)cc3)o2)o1,15.4%
15,CN1C(=O)/C(=C/c2ccc(C(=O)Nc3ncc(Cc4ccc(Cl)cc4)s3)cc2)SC1=S,47.5%
16,CCCCCC(=O)OCC(=O)O[C@@H]1C[C@]2(C(C)C)O[C@@]1(C)[C@@H]1CC[C@@H](C)[C@H]1[C@@H]2OC(=O)/C=C/c1ccccc1,54.4%
17,CC(=O)N(N=Nc1ccccc1)c1cccc2ccccc12,97.6%
18,COc1ccc(/C=C2\C(=O)N=C3N2NC(c2cc(Br)ccc2O)C=C(C)N3c2ccccc2)cc1 (centres undefined),101%
19,CC(C)(C)[Si](C)(C)O[C@H]1C(=O)C=CN2CC=C[C@@H]12,105% [100 µM]
20,C=C1C(=O)O[C@H]2[C@H]1CC/C(COC(=O)CSCCSCC(=O)OC/C1=C/CC[C@@]3(C)O[C@H]3[C@H]3OC(=O)C(=C)[C@@H]3CC1)=C\CC[C@@]1(C)O[C@@H]21,-24.2% (active)
21,Brc1ccc2[nH]cc(-c3nonc3-c3c[nH]c4ccccc34)c2c1,67.3%
22,COc1cccc(NC(=O)Cn2cc(CN3CCN(c4ccnc5cc(Cl)ccc45)CC3)nn2)c1,99.2%
23,CCOc1ccc(NC(=O)CSc2oc(-c3ccccc3)nc2S(=O)(=O)c2ccc(F)cc2)cc1,45.5%
24,O=C1Nc2ccc(Br)cc2/C1=N/c1n[nH]c(=S)s1,97.8%
25,COc1ccc(C(=O)C2C(c3ccc(OC)cc3)CN(C)C23C(=O)Nc2ccccc23)cc1 (centres undefined),96%
26,Cc1noc(C)c1C(=O)OCc1coc2ccccc2c1=O,55.4%
27,C[C@]12CC[C@@H]3c4ccc(O)c([N+](=O)[O-])c4CC[C@H]3[C@@H]1CCC2=O,90.1%
28,COc1cccc([C@H]2c3[nH]c4ccccc4c3C[C@H]3C(=O)N(CCCCCCC(=O)NO)CC(=O)N23)c1,87.8%
29,CO/N=C(/C)c1ccc(NC(=O)CSc2nnc(-c3ccncc3)n2-c2ccccc2)cc1,-43.1% (active)
